Measured values reported in PubChem BioAssay (NCATS).
Inconclusive results are not listed. Where a structure was tested more than once in an assay, its records may differ in their call. Calls of active or inactive are those of the source. Unless noted, calls follow the shape of the dose curve; as a rule, active = well fitted curve in the direction sought with a large enough effect; inconclusive = small, poorly fitted or top-dose-only effect, or another doubt; inactive = no such curve, though single readings can be large; an effect the other way counts as inactive or inconclusive.

Columns and labels:
[1] = biological target: Beta-2 adrenergic receptor (Homo sapiens) (UniProt P07550); assay: qHTS validation assay of beta-arrestin-biased ligands of beta2-adrenergic receptor (AID 485366); also: 0% is about no effect
In short: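 Compound series up to 46 microM applied to beta2-AR/beta-arrestin Tango cells, 18 hr, 37 degrees C, 5% CO2. Read-out: tTA-driven luciferase luminescence, converted to %Activity; concentration-response curves assigned curve classes.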

[2] = biological target: Flap endonuclease 1 (Homo sapiens) (UniProt P39748); assay: qHTS Validation Assay for the Inhibitors of Human Flap endonuclease 1 (FEN1) (AID 488816); also: % is scaled to controls: 0 for no effect and ±100 for the full control effect
In short: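 qHTS format: compounds and 10 nM FEN1 incubated 15 min at room temperature before adding 50 nM substrate. Cleavage followed by reads at 0 and 15 min; normalized data fitted to a four-parameter Hill curve.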

[3] = biological target: M-phase phosphoprotein 8 (Homo sapiens) (UniProt Q99549); assay: qHTS Validation Assay for Inhibitors for MPP8 Chromodomain Interactions with Methylated Histone Tails (AID 488949);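 also: AlphaScreen signal from MPP8 chromodomain bound to biotinylated H3K9me3 peptide; top concentration of the series differs between compounds; % is scaled to controls: 0 for no effect and ±100 for the full control effect; nearly all actives have a fitted effect of over 55% in size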
In short: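 AlphaScreen read-out: streptavidin donor and nickel chelate acceptor beads (final 10 ug/mL), 30 min in the dark at RT. Complex of 50 nM MPP8 and 50 nM b-H3(1-18)K9me3 peptide had been exposed to compounds for 30 min beforehand.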

[4] = biological target: Chromobox protein homolog 1 (Homo sapiens) (UniProt P83916); assay: qHTS Validation Assay for Inhibitors of HP1-beta Chromodomain Interactions with Methylated Histone Tails (AID 488953); also: nearly all actives have a fitted effect of over 50% in size; also: potency is read from the fitted curve at half-maximal effect
In short: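 Compounds pinned into a preassembled complex of HP1-beta and trimethyl-K9 histone H3(1-18) biotin peptide (50 nM each; PBS pH 7.4, 0.01% Tween-20). After 30 min, bead-based AlphaScreen detection followed.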

[5] = biological target: Methanococcus maripaludis chaperonin (MmCpn) (UniProt Q6LX38); assay: High-Throughput Screening for Modulators of Cytosolic Chaperonin Activity: MmCpn Primary Screen (AID 488978);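 also: 50 nM MmCpn enzyme hydrolysing 30 µM ATP at 37 °C; 0% is about no effect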
In short: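 ADP formation read by HTRF Transcreener, 665/590 nm emission after 320 nm excitation. Enzyme: archaeal chaperonin at 50 nM final; substrate ATP 30 uM final; 10 min, 37C, after 5 min compound preincubation at RT.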

[6] = Validation screen for small molecules that induce genotoxicity in human embryonic kidney (HEK293T) cells expressing luciferase-tagged ELG1 (AID 493106); also: 0% is about no effect
In short: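 In this validation screen, increased ELG1-luciferase signal flags compounds causing genetic stress. HEK293T reporter cells are treated 16 hr (37 °C, 5% CO2), developed with ONE-Glo for 30 min at room temperature, and imaged on a CCD-based reader.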

[7] = biological target: Thioredoxin reductase 1, cytoplasmic (Rattus norvegicus) (UniProt O89049); assay: qHTS Assay for Substrates of Mammalian Selenoprotein Thioredoxin Reductase 1 (TrxR1) (AID 488772);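 also: series mostly up to about 57 µM; 0% is about no effect; a drop in NADPH fluorescence below the no-compound background marks a TrxR1 substrate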
In short: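 In this dual-purpose format, potential substrates are identified from the first fluorescence read after selenite addition, not from the 8-minute delta. Rat enzyme is preincubated with NADPH and then with compound at ~22 deg C.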

[8] = biological target: Thioredoxin reductase 1, cytoplasmic (Rattus norvegicus) (UniProt O89049); assay: qHTS Assay for Inhibitors of Mammalian Selenoprotein Thioredoxin Reductase 1 (TrxR1) (AID 488773); details: Potency: inhibition;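 also: drop in NADPH fluorescence over an 8 min run after selenite addition; series mostly up to about 57 µM; % is scaled to controls: 0 for no effect and ±100 for the full control effect; nearly all actives have a fitted effect of over 40% in size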
In short: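 Inhibition is scored from the loss of NADPH fluorescence between first and last reads of an 8-min kinetic run. Selenite (400 uM) was the substrate, added after 15 min compound preincubation at room temperature.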

[9] = biological target: D(1A) dopamine receptor (Homo sapiens) (UniProt P21728); assay: HTS Assay for Allosteric Agonists of the Human D1 Dopamine Receptor: Primary Screen for Agonists (AID 488981); also: potency is read from the fitted curve at half-maximal effect; as to activation: 0% is about no effect
In short: (§1)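 Calcium flux in an inducible, force-coupled HEK293 Trex D1 line (overnight at 30 C): agonist mode is the 180 s kinetic read after compound; potentiator mode is the following 180 s read after dopamine at EC20.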

[10] = biological target: D(1A) dopamine receptor (Homo sapiens) (UniProt P21728); assay: HTS Assay for Allosteric Agonists of the Human D1 Dopamine Receptor: Primary Screen for Potentiators (AID 488982); also: 0% is about no effect
In short: as §1

[11] = biological target: D(1A) dopamine receptor (Homo sapiens) (UniProt P21728); assay: HTS Assay for Allosteric Agonists of the Human D1 Dopamine Receptor: Primary Screen for Antagonists (AID 488983);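 also: calcium flux response to an EC80 dopamine challenge measured with no-wash dye; % is scaled to controls: 0 for no effect and ±100 for the full control effect; nearly all actives have a fitted effect of over 65% in size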
In short: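 In this primary screen, compounds are applied to calcium-dye-loaded HEK293 T-REx cells with force-coupled D1 expression induced overnight at 30 C. An EC80 of dopamine follows the 180 s compound phase, and calcium is monitored for a further 180 s.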

[12] = biological target: ATP-dependent 6-phosphofructokinase (Trypanosoma brucei brucei) (UniProt O15648); assay: qHTS Assay to Find Inhibitors of T. brucei phosphofructokinase: hit validation (AID 492961);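 also: luminescence reports ADP formed as PFK phosphorylates fructose-6-phosphate with ATP; series mostly up to about 51 µM; % is scaled to controls: 0 for no effect and ±100 for the full control effect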
In short: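 ADP-Glo luminescence read-out of ADP formed by 1.25 nM PFK from 0.1 mM ATP and 0.5 mM F6P (TEA pH 8.0, 45 min, RT). Compounds titrated; activity normalized to no-enzyme and full-enzyme controls.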

[13] = biological target: ATPase family AAA domain-containing protein 5 (Homo sapiens) (UniProt Q96QE3); assay: Validation screen for small molecules that inhibit ELG1-dependent DNA repair in human embryonic kidney (HEK293T) cells expressing luciferase-tagged ELG1 (AID 493107); also: nearly all actives have a fitted effect of over 70% in size; also: potency is read from the fitted curve at half-maximal effect
In short: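 Compounds reducing 5-fluorouridine-driven ELG1-luciferase signal in HEK293T cells were scored; exposure lasted 16 hr at 37 °C with luminescence detected via ONE-Glo.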

[14] = Nrf2 qHTS screen for inhibitors: Validation (AID 493153; active = well fitted inhibition curve with a large enough effect in the main read-out, with a control signal flat, not every such curve was filed as active); details: viability change: measured here: cytotoxicity max response
In short: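 In this counterscreened reporter format, each well gives two signals: CellTiter-Fluor fluorescence for cytotoxicity and ARE-luciferase luminescence for Nrf2 function. A549 ARE_Fluc cells in 5% FBS OPTI-MEM were exposed to compound titrations for 18-24 h.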

[15] = Quantitative high throughput screen for delayed death inhibitors of the malarial parasite plastid, 96 hour incubation (AID 488745); also: series mostly up to about 29 µM; % is scaled to controls: 0 for no effect and ±100 for the full control effect; nearly all actives have a fitted effect of over 70% in size
In short: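 Two-generation (96 h) exposure of luciferase-reporter P. falciparum in erythrocytes, 2% hematocrit, 0.1% parasitemia final, 37 C, 5% CO2, RPMI 1640 with 0.5% Albumax. Growth inhibition scored by reduced luminescence.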

[16] = Quantitative high throughput screen for delayed death inhibitors of the malarial parasite plastid, 48 hour incubation (AID 488752); also: % is scaled to controls: 0 for no effect and ±100 for the full control effect; nearly all actives have a fitted effect of over 65% in size
In short: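 Cultures: infected erythrocytes at final 2% hematocrit and 0.1% parasitemia in Albumax-supplemented RPMI. Parasites express integrated firefly luciferase. Incubation with compound lasts 48 h before luminescent detection of remaining reporter activity.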

[17] = biological target: Transient receptor potential cation channel subfamily V member 1 (Homo sapiens) (UniProt Q8NER1); assay: HTS Assay for Compounds that Act as Enhancers of the Vanilloid Receptor 1 (AID 488979); also: 0% is about no effect
In short: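 Calcium influx kinetics via Fluo-8 (480/520 nm) in TRPV1-expressing cells, 2000/well cultured overnight at 35.5C. Compound-alone read 3 min (agonist phase), followed by EC20 capsaicin challenge for 2 min (enhancer phase).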

[18] = biological target: Thyrotropin receptor (Homo sapiens) (UniProt P16473); assay: qHTS Assay for Antagonists of the Thyroid Stimulating Hormone Receptor (AID 488980); also: series mostly up to about 58 µM; 0% is about no effect
In short: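 TSHR-HEK293 cells; 70 uM RO 20-1724 PDE inhibitor; compound + EC80 TSH (4 nM final); anti-cAMP cryptate antibody/cAMP-d2 in lysis buffer, 30 min RT; HTRF 665/620 nm read.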

[19] = biological target: Thyrotropin-releasing hormone receptor (Homo sapiens) (UniProt P34981); assay: qHTS for Small Molecule Agonists and Allosteric Enhancers of Human TRH Receptor: Validation Screen for Agonists (AID 493127;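 active = calcium activation more than 3 SD above the typical response in the agonist read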;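 also: intracellular calcium rise by fluo-8 fluorescence before TRH EC20 addition; 0% is about no effect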); details: TRH receptor agonist cell assay; at 2 µM; stronger effect = higher value
In short: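 Kinetic fluorescence assay of agonist-induced calcium release: overnight-plated TRHR cells, room-temperature fluo-8 loading, baseline then compound addition with per-second reads.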

Sequence of Transient receptor potential cation channel subfamily V member 1 (Homo sapiens) (Q8NER1 whole entry, looked up): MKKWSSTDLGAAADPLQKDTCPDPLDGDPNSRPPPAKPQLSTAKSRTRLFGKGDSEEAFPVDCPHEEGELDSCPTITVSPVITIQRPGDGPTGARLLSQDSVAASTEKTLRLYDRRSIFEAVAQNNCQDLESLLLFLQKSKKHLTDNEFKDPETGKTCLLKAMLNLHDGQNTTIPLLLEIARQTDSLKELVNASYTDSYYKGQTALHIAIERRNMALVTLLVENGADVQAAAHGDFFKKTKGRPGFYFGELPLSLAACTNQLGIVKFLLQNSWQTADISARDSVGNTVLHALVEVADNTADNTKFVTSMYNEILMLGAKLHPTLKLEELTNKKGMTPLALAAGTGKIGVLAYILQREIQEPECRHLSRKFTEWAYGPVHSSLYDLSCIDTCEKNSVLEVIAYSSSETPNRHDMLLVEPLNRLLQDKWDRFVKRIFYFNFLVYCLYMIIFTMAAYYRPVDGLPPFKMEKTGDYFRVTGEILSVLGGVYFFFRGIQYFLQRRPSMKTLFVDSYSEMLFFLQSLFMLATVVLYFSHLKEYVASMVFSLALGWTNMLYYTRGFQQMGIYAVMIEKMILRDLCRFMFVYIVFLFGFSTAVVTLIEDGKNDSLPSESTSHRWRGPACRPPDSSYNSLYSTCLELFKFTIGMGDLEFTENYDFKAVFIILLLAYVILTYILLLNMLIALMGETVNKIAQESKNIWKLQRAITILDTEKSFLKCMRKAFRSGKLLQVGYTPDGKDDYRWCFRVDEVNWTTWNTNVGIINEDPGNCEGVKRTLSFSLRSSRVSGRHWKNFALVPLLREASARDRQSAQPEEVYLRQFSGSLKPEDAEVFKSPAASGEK
Sequence of Thyrotropin-releasing hormone receptor (Homo sapiens) (P34981 whole entry, looked up): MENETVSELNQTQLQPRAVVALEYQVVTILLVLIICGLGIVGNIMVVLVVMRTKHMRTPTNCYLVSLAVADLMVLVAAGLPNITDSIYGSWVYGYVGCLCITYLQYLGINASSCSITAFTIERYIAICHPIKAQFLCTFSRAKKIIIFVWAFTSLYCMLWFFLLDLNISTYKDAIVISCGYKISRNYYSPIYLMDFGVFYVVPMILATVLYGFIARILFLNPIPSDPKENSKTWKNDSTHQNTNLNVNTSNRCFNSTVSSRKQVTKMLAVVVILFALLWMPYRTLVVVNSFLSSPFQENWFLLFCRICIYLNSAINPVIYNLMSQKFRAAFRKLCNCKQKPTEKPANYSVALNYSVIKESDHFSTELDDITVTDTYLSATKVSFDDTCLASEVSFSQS
Sequence of D(1A) dopamine receptor (Homo sapiens) (P21728 whole entry, looked up): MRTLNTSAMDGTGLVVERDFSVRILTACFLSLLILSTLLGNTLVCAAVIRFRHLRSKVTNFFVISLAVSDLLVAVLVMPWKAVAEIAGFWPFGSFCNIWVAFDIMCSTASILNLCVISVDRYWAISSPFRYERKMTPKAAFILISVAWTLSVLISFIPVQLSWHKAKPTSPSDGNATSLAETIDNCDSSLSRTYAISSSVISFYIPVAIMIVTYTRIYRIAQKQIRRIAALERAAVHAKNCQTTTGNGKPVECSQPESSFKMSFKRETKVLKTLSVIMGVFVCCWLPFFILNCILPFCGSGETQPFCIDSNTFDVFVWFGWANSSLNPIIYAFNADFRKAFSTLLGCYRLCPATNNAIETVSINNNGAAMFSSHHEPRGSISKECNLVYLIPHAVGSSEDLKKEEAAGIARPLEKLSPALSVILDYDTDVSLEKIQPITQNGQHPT
Sequence of ATPase family AAA domain-containing protein 5 (Homo sapiens) (Q96QE3 whole entry, looked up, the tested form may be a part): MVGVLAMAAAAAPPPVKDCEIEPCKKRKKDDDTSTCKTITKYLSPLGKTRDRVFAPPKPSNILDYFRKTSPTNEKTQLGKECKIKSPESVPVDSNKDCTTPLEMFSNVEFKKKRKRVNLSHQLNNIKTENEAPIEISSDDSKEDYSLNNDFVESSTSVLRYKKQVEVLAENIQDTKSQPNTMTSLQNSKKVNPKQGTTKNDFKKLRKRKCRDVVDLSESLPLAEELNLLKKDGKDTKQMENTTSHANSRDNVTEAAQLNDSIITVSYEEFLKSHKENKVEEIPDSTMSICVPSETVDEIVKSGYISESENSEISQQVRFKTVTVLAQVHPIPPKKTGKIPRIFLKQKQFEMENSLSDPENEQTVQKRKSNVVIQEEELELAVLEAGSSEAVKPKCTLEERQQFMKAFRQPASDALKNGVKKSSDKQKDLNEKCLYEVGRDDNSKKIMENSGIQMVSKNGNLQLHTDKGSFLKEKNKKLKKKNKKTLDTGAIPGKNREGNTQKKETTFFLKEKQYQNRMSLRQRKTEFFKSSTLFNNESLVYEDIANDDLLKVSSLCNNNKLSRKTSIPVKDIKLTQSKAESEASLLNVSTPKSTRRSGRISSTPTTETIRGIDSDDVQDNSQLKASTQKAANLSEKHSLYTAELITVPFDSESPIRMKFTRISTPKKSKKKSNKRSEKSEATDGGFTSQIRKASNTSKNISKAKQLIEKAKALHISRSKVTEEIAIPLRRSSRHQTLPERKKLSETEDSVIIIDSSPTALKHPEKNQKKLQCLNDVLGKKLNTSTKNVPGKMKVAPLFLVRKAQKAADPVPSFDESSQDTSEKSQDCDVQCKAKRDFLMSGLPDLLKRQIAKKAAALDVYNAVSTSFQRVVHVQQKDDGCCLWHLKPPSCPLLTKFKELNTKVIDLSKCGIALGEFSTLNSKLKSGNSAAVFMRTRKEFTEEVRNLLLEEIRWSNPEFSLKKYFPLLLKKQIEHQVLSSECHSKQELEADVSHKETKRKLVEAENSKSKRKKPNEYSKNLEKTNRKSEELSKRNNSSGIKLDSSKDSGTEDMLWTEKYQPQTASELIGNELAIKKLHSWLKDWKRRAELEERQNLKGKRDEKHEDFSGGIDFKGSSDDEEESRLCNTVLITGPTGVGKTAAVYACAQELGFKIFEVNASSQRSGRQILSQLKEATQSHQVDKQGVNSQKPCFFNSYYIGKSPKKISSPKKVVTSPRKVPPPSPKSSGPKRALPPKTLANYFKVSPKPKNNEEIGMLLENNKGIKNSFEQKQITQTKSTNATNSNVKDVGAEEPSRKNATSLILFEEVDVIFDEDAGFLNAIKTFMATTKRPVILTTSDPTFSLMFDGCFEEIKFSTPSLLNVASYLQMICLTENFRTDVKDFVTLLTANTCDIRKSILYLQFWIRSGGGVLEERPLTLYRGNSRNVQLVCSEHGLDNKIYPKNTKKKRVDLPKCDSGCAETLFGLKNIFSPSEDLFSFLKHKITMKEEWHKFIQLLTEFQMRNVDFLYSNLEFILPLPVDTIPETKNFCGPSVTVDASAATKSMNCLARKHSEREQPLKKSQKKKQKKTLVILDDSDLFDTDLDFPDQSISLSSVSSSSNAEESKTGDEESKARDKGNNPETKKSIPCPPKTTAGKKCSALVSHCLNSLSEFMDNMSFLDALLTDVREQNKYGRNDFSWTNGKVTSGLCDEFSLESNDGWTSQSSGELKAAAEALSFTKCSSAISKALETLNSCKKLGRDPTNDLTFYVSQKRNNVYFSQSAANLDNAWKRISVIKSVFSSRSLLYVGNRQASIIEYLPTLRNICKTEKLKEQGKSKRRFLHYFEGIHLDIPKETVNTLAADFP
Sequence of Thyrotropin receptor (Homo sapiens) (P16473 whole entry, looked up): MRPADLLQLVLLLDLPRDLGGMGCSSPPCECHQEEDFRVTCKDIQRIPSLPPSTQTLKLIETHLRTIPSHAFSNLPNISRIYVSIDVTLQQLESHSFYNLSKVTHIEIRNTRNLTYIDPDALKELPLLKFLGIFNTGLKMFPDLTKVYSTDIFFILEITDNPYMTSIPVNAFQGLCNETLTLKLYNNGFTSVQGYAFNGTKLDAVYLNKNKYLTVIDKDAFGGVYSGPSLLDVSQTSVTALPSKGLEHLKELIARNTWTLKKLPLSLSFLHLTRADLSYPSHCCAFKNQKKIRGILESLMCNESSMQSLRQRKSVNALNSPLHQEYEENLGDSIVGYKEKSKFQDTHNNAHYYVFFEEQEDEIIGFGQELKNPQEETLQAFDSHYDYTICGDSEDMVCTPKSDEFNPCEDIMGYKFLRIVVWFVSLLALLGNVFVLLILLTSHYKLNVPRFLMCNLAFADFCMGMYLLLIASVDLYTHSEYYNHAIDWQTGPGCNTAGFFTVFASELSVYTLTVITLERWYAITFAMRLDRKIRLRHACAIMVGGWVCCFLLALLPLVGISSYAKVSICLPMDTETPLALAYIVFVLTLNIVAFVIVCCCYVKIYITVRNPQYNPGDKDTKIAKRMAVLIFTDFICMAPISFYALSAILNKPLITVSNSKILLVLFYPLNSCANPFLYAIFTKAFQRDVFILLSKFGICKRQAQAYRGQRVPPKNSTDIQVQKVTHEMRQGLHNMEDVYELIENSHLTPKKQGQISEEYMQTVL
Sequence of Thioredoxin reductase 1, cytoplasmic (Rattus norvegicus) (O89049 whole entry, looked up): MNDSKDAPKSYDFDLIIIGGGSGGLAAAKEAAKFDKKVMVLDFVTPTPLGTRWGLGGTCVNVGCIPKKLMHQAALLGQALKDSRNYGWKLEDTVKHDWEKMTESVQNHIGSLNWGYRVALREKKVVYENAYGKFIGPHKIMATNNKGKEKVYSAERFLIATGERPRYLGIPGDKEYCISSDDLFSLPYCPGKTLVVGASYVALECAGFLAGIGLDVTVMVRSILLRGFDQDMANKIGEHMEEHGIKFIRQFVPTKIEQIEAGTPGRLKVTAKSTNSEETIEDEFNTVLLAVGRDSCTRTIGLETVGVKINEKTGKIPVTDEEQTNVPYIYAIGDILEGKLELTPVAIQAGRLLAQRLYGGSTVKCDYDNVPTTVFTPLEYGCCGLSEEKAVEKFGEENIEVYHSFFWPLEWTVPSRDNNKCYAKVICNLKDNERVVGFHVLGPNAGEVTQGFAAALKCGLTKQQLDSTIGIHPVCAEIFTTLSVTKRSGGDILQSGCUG
Sequence of Chromobox protein homolog 1 (Homo sapiens) (P83916 whole entry, looked up): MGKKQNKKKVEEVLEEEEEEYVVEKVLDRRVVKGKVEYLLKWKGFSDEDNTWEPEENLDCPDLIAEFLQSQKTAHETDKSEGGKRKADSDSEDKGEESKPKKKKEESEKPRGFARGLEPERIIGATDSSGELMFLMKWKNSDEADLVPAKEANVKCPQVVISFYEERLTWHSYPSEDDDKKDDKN

C/C=C(/C)C(=O)O[C@H]1C(C)=C2[C@H]([C@@H]1OC(=O)CCCCCCC)[C@@](C)(OC(C)=O)C[C@H](OC(=O)CCC)[C@@]1(O)[C@H]2OC(=O)[C@@]1(C)O
inactive: outcome [1] | Potency [2] | Potency [3] | Potency [4] | outcome [5] | outcome [6]

c1ccc(C2(c3ccccc3)CC2C2=NCCN2)cc1 (centres undefined)
inactive: outcome [1] | outcome [7] | Potency [8] | Potency [2] | Potency [3] | Potency [4] | outcome [5] | Potency [9] | outcome [10] | Potency [11] | Potency [12] | outcome [6] | Potency [13] | outcome [14]
-1.31%: viability change [14]

CC[C@@H]1C(=O)OC[C@@H]1Cc1cncn1C
inactive: Potency [15] | Potency [16] | Potency [3] | outcome [17] | outcome [18]

CN(C)[C@@H]1C(=O)C(C(N)=O)=C(O)[C@@]2(O)C(=O)C3=C(O)c4c(O)cccc4[C@@](C)(O)[C@H]3[C@H](O)[C@@H]12
inactive: Potency [12]

C1CCC(NC2CCCCC2)CC1
inactive: Potency [12]

COC(C)(C)CCCC(C)C/C=C/C(C)=C/C(=O)OC(C)C (centres undefined)
inactive: Potency [12]

O=C(O)C(Cl)Cl
inactive: Potency [12]

C[N+]1(C)C2CC(OC(=O)[C@H](CO)c3ccccc3)CC1C1OC12 (some centres undefined)
7.5 nM (active) and inactive: Potency [4]
inactive: Potency [2] | Potency [3]

C#CC1(O)CCC2C3CCC4=CC(=O)CCC4(C)C3CCC21C (centres undefined)
inactive: Potency [12]

c1ccc2sc(C3(N4CCCCC4)CCCCC3)cc2c1
inactive: outcome [1] | outcome [7] | Potency [8] | Potency [2] | Potency [3] | Potency [4] | outcome [5] | outcome [17] | outcome [18] | Potency [9] | outcome [10] | outcome [6] | Potency [13] | activation [19] -13.1% | outcome [14]
-6.89%: viability change [14]

CCCCCCCCCCCCCCCC[N+](C)(C)C
inactive: Potency [12]

COC(=O)[C@@H](N)CCCN=C(N)N[N+](=O)[O-]
-8.47%: viability change [14]
inactive: outcome [1] | outcome [7] | Potency [8] | Potency [2] | Potency [3] | Potency [4] | outcome [5] | Potency [9] | outcome [10] | Potency [11] | outcome [6] | Potency [13] | outcome [14]

NC(=NCCC[C@H](N)C(=O)O)N[N+](=O)[O-]
3.87%: viability change [14]
inactive: outcome [1] | Potency [16] | outcome [7] | Potency [8] | Potency [2] | Potency [3] | Potency [4] | outcome [5] | outcome [17] | outcome [18] | Potency [9] | outcome [10] | Potency [11] | outcome [6] | Potency [13] | activation [19] 0.625% | outcome [14]

O=C(N[C@H]1CN2CCC1CC2)c1ccc(Cl)cc1
inactive: outcome [1] | outcome [7] | Potency [8] | Potency [2] | Potency [3] | Potency [4] | outcome [5] | Potency [9] | outcome [10] | Potency [11] | outcome [6] | Potency [13] | outcome [14]
-3.51%: viability change [14]

O=C(O)COc1ccccc1
inactive: Potency [12]

CC[N+]1(CCOC(=O)C(O)(c2ccccc2)c2ccccc2)CCCCC1
inactive: Potency [12]

CC(=O)OCC1=C(C(=O)O)N2C(=O)[C@@H](N)[C@@H]2SC1
inactive: Potency [12]

CN[C@@H]1C[C@@H](c2ccc(Cl)c(Cl)c2)c2ccccc21
3.66%: viability change [14]
inactive: outcome [1] | outcome [7] | Potency [8] | Potency [3] | Potency [4] | outcome [5] | outcome [18] | outcome [10] | outcome [6] | activation [19] 29.8% | outcome [14]
active: Potency [9] 12.6 µM | Potency [13] 23.1 µM

C[C@]12CCC3C(CC[C@H]4C[C@H](O)CC[C@]34C)C1CC[C@@H]2C(=O)CO (some centres undefined)
inactive: outcome [1] | outcome [7] | Potency [8] | Potency [2] | Potency [3] | Potency [4] | outcome [5] | outcome [17] | outcome [18] | Potency [9] | outcome [10] | Potency [11] | outcome [6] | Potency [13] | activation [19] 1.56%
